Measured values: PubChem BioAssay AID624298 (National Center for Advancing Translational Sciences (NCATS), 2012)
Results filed as inconclusive are left out. Values without a mark were called inactive. The source made the active and inactive calls. Calls come from the whole dose curve; as a rule, active = well fitted activation curve with a large enough effect; inconclusive = small, poorly fitted or top-dose-only effect; inactive = no such curve, though single readings can be large or run the other way.

Experiment: Activators of T cell receptors: Hit Validation; for activation: 0% is about no effect
Details: primary human leukocytes, cytokine release by HTRF, 48 h, TCR-stimulated with anti-CD3 beads; series mostly up to 46.1 µM; activation: at the top concentration
How it was run: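 Primary human leukocytes incubated 48 hr with anti-CD3 beads plus compound, without co-stimulation. Secreted IL-2 quantified by HTRF (europium cryptate donor, d2 acceptor, 665 nm emission).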
Potency is the fitted concentration of half-maximal effect.

SMILES | activation | Potency
COc1ccc(OC)c(NC(=O)COC(=O)c2ccc(OC)c(S(=O)(=O)N3CCOCC3)c2)c1 | 7.46% | 
CN(C)c1ccc(N/C(N)=N/c2nc(C(F)(F)F)cc(C(F)(F)F)n2)cc1 | 4.85% | 
O=C(O)c1ccccc1-c1c2cc(I)c(=O)c(I)c-2oc2c(I)c(O)c(I)cc12 |  | 996 nM (active)
CN(C)CCCN1c2ccccc2Sc2ccc(Cl)cc21 | 8.87% | 
CN(C)c1ccc(C=c2c3ccccc3n3c2c2ccccc2[n+]3C)cc1 |  | 560 nM (active)
CC1CCCC(C)N1C(=O)COC(=O)C12CC3CC(CC(Cl)(C3)C1)C2 (stereo not drawn) | 4.37% | 
C[C@@H]1O[C@@H](O[C@H]2[C@H](Oc3cc(O)c4c(c3)O[C@H](c3ccc(O)cc3)CC4=O)O[C@H](CO)[C@@H](O)[C@@H]2O)[C@H](O)[C@H](O)[C@H]1O | -5.16% | 
CC(c1nnc(SCC(=O)c2c(N)n(C3CC3)c(=O)[nH]c2=O)n1-c1ccc(F)cc1)N(C)C (stereo not drawn) | 1.48% | 
COc1ccc(C(=O)c2sc3nc(C)cc(-c4cccs4)c3c2N)cc1OC | 9.06% | 
COc1cc(C(=O)Nc2ccn(C)n2)ccc1OC(F)F | 6.29% | 
CCN(CC)CC(=O)c1c(N)n(Cc2ccccc2)c(=O)n(C)c1=O | 5.63% | 
CC(C)c1nnc(SCC(=O)N2CCOCC2)n1C | 0.107% | 
COc1ccc(NC(=O)C(c2ccccn2)N(C(C)=O)c2ccc(C)cc2)cc1 (stereo not drawn) | -1.67% | 
